Screening results: PubChem BioAssay, National Center for Advancing Translational Sciences (NCATS)
In the library only some 21% were active in any assay of this set; here they are far more common.
Cycloheximide cs – counter-screen hit for Shiga toxin inhibitors, cycloheximide | cell reporter, cycloheximide protein synthesis inhibition counterscreen | max response, % | 300,000 compounds, 12% hits | AID 2314; in the data active means max response mostly above about 13%, no sharp cut-off; inactive means mostly below about 14%; further: read at 38.3 µM for the half of the compounds with a filed dose; 0% is about no effect
Pf growth 48h – inhibits P. falciparum growth in the first generation, 48 h; P. falciparum luciferase growth in erythrocytes, 48 h; Potency, µM (series often up to 28.7 µM), inactives show at the highest dose activity change, negative = inhibition, usual class: inhibitors; 310,000 compounds, 5.9% hits; active means well fitted inhibition curve with a large enough effect; inconclusive means small, poorly fitted or top-dose-only effect, or another doubt; inactive means no such curve, though single readings can be large or run the other way; further: potency means the concentration at half of the fitted maximal effect; on the % scale 0 is the no-effect control and ±100 the full control effect
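A one-generation exposure of luciferase-tagged malaria parasites in RPMI 1640/Albumax erythrocyte culture, 37 C and 5% CO2. Inhibition is inferred from decreased luminescence after adding detection reagent.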
Pf growth 96h – P. falciparum growth inhibition at 96 hours; P. falciparum luciferase reporter growth, 96 h; Potency, µM (series often up to 28.7 µM), for the others: at the highest dose activity change, negative = inhibition, actives largely listed as inhibitors; 320,000 compounds, 6.9% hits; AID 504834; active means well fitted inhibition curve with a large enough effect; inconclusive means small, poorly fitted or top-dose-only effect, or another doubt; inactive means no such curve, though single readings can be large or run the other way; further: potency means the concentration at half of the fitted maximal effect; on the % scale 0 is the no-effect control and ±100 the full control effect
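P. falciparum expressing integrated firefly luciferase, in erythrocytes at 2% hematocrit, 0.05% parasitemia, incubated with compounds 96 h at 37 C, 5% CO2. Growth inhibition read as loss of luminescence; two-generation exposure targets delayed-death apicoplast inhibitors.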
SARS PLpro yeast – inhibitors of SARS-CoV papain-like protease in yeast; 330,000 compounds, 0.19% hits; S. cerevisiae expressing SARS-CoV PLpro, growth rescue; AID 485353; Potency, µM (series often up to 32.9 µM), for inactives: at the top dose activity, positive = growth rescue, hits mostly activators; further: potency means the concentration at half of the fitted maximal effect; 0% is about no effect; nearly all actives have a fitted effect of over 55% in size
NS1 function inh – inhibitors of influenza NS1 protein function | Potency, µM (series often up to 46.1 µM), inactives show top-dose activity, positive = more growth | 270,000 compounds, 0.4% hits | AID 2326; further: potency means the concentration at half of the fitted maximal effect; actives are rising curves; nearly all actives have a fitted effect of over 50% in size
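Recovery from NS1-induced slow growth read by OD600 in budding yeast switched to galactose assay medium (pH 6.0, -URA) at 1:100 dilution. Compound 23 nl per well; the matching strain lacking NS1 serves as control.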
Shiga inhibitor – Shiga toxin inhibition | Vero cells, Shiga toxin protein synthesis inhibition reporter | inhibition, % at 38.7 µM | 290,000 compounds, 9.2% hits | AID 2315; in the data active means inhibition mostly above about 28%, no sharp cut-off; inactive means mostly below about 43%; further: 0% is about no effect
Numbers without * were called inactive; ? = inconclusive; . = no result given; + = active, no number. Unless noted, the call rests on the fitted dose curve.

SMILES	Cycloheximide cs	Pf growth 48h	Pf growth 96h	SARS PLpro yeast	NS1 function inh	Shiga inhibitor
CCOc1cc(C(=O)Nc2ccc(NC(C)=O)cc2)ccc1OCC(=O)N1CCCCC1	0	-19%	12µM*	-11%	7%	-1
CCN(CC)S(=O)(=O)c1cccc(C(=O)Nc2ccc(Cl)cn2)c1	26*	31%	17%	-4%	-71%	99*
COc1ccc(/C(O)=C2\C(=O)C(=O)N(Cc3ccco3)C2c2cc(OC)ccc2OC)cc1 (stereo not drawn)	0	?	33%	1%	5%	-6
Cc1ccccc1NC(=O)c1cc(=O)c2ccccc2o1	16	48%	30%	1%	-4%	30
COc1ccccc1[C@@]1(C)ON(c2ccccc2C(F)(F)F)C1=O	.	1.5µM*	1µM*	-2%	.	.
Cc1cc(C(=O)NCc2cccs2)no1	-3	.	?	22%	-4%	-11
CO[C@@]1(NC(=O)CSCC#N)C(=O)N2C(C(=O)O)=C(CSc3nnnn3C)CS[C@@H]21	-2	-7%	-13%	5%	10%	-11
COc1ccc(NC(=O)CN(C)C(=O)c2cc(-c3ccc(OC)cc3)nc3ccccc23)cc1	.	9.3µM*	?	-1%	.	.
CCCCC1CCC(C(=O)N(CC(C)C)c2c(N)n(Cc3ccccc3)c(=O)[nH]c2=O)CC1 (stereo not drawn)	.	?	10µM*	1%	.	.
COc1ccc(NC(=O)CSc2nc(=O)n(CCN3CCOCC3)c3c2CCC3)cc1	.	-16%	-7%	.	.	.
Cc1ccc(CN2CCN(Cc3cccn3-c3ccccn3)CC2CCO)cc1 (stereo not drawn)	1	-1%	46%	0%	-2%	-10
COc1cccc(-c2onc3ccc(C4(C)OCCO4)cc23)c1	26*	44%	?	-2%	.	31
O=C/C(=C\Nc1ccccn1)c1nc2ccccc2o1	27*	?	-22%	-22%	-9%	+
CCCCCC(=O)N[C@@H](c1ccccc1)[C@@H](O)C(=O)O[C@H]1C[C@@]2(O)[C@@H](OC(=O)c3ccccc3)C3[C@](C)(C(=O)[C@H](O)C(=C1C)C2(C)C)[C@@H](OC1OCC(O)C(O)C1O)C[C@H]1OC[C@@]31OC(C)=O (stereo partly drawn)	3	?	0.17µM*	4%	-77%	3
O=C(COc1ccc(Br)cc1Br)NC1CCCC1	43*	147%	36%	-7%	.	109*
Cc1ccc(-c2nnn(CC(=O)NC3CC4CCC3C4)n2)cc1 (stereo not drawn)	12*	21%	-18%	-12%	-16%	12
CS(=O)(=O)c1ccccc1-c1nnc(-c2ccc(Cl)cc2)o1	19*	36%	2%	-3%	.	64*
CC(C)CC1Nc2ncnc(N3CCN(c4ccccn4)CC3)c2N(Cc2ccc(Br)cc2)C1=O (stereo not drawn)	.	7.4µM*	8.3µM*	3%	.	.
Cc1ccccc1/C=N/Nc1nc2ccccc2[nH]1	49*	?	-35%	-10%	.	76*
N=c1c(C(=O)NCCc2ccccc2)cc2c(=O)n3ccccc3nc2n1CCCN1CCOCC1	-5	2.1µM*	?	-2%	5%	-5
S=C(NC1CCCCCC1)NC1CCCC1	1	8%	0%	-2%	.	16
COc1ccc(-n2c(SCC(=O)NCC3CCCO3)nc3c([nH]c4ccccc43)c2=O)cc1OC (stereo not drawn)	3	?	?	-1%	-14%	-6
Cc1nn2c(NCCN(C)C)c3c(nc2c1-c1ccccc1)CCCC3	-1	?	2.1µM*	0%	2%	1
O=C(Nc1cccc(S(=O)(=O)N2CCOCC2)c1)c1cnccn1	-3	53%	26%	0%	-1%	-13
O=C(Nc1nccs1)c1ccc(COc2ccccc2)o1	50*	51%	-95%	6%	7%	84*
SMILES	Cycloheximide cs	Pf growth 48h	Pf growth 96h	SARS PLpro yeast	NS1 function inh	Shiga inhibitor
C=CCN1C(=Nc2cccnc2)SCC1(O)c1ccc(C)cc1 (stereo not drawn)	-2	3.3µM*	16%	-10%	-68%	28
Cc1nn(-c2nc3ccccc3s2)c(C)c1Oc1ccccc1O	32*	177%	328%	-21%	-14%	72*
O=C(c1ccccc1-c1nc(-c2ccccc2)no1)N1CCCC1	22*	76%	?	11%	-8%	56*
COc1ccc(-c2nn(-c3ccccc3)cc2/C=C/C(=O)OCC(=O)Nc2ccccc2C#N)cc1	-3	3%	2%	-1%	11%	7
Cn1cccc1-c1cc(C(=O)N2CCc3c([nH]c4ccccc34)C2c2ccccn2)[nH]n1 (stereo not drawn)	-2	?	0%	0%	22%	-20
Nc1ccc(/C=C/C(=O)c2cccs2)cc1	40*	321%	35%	-4%	-35%	68*
COc1ccccc1NC(=O)Nc1ccccc1Br	-2	?	22%	-1%	-2%	12
Cc1ccc2cc(CN(Cc3ccco3)C(=O)C3CCCCC3)c(=O)[nH]c2c1C	-2	?	6%	-4%	-7%	-9
NS(=O)(=O)c1ccc(-c2ccc(/C=N/Nc3ccc(C(=O)O)cc3)o2)cc1	41*	113%	51%	2%	9%	18
COc1cc(-n2c(C)nc3cc(C(=O)O)ccc32)cc(OC)c1OC	1	57%	41%	2%	.	-3
CCCCN(CC(O)COc1cccc(C)c1)CC(O)COc1cccc(C)c1 (stereo not drawn)	-8	?	1.9µM*	0%	-4%	-9
COc1cccc(CNC(=O)c2ccc(Cl)c(NC3=NC4CS(=O)(=O)CC4S3)c2)c1 (stereo not drawn)	-1	1%	2.6µM*	-2%	-2%	-3
COC(=O)[C@@]1(C)[C@H]2C(=O)N(C)C(=O)[C@H]2[C@H]2CN=C(SC)N21	.	.	.	14%	.	.
CC(OC(=O)c1cccc(S(=O)(=O)N2CCCC2)c1)C(=O)NC1CCCCC1C (stereo not drawn)	.	?	-4%	0%	.	.
Cc1cc(-c2nnc(-c3cccc(C(F)(F)F)c3)o2)no1	44*	137%	150%	1%	-5%	77*
Cn1c(C(=O)NCc2ccccc2)cc2oc3ccccc3c21	46*	72%	.	-2%	-36%	85*
COc1ccc(/C=N/Nc2nc(Nc3ccccc3)nc(N3CCCC3)n2)cc1	17	?	0%	2%	.	69
N[C@H](CCC(=O)NCC(=O)O)C(=O)O	-5	.	.	.	.	-3
c1cc(C2CCN(Cc3nc(-c4ccc5c(c4)OCO5)no3)CC2)ccn1	-2	14%	?	-1%	-2%	-12
